PubChem BioAssay (NCI)
About 83,000 compounds went through this panel and 20% of them were active in at least one assay; those are over-represented in the sample as a whole.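 How to read the values: 0–100, growth inhibition (40 = 60% inhibited); 0, no net growth; -100 to 0, cell death (-40 = 40% of starting cells died; -100 = all dead).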 Calls of active or inactive are those of the source. How the source made its calls: active means growth percent below 10; inactive means the rest.

Legend:
Assay in all cases: NCI-60 one-dose screen, 48 h (100 = growth as untreated, 0 = no growth, -100 = all killed)
[1] = system: SK-MEL-2 melanoma; conditions: 10 µM unless noted
[2] = system: EKVX NSCLC; conditions: 10 µM unless noted
[3] = system: SN12C renal; conditions: 10 µM unless noted
[4] = system: ACHN renal; conditions: 10 µM unless noted
[5] = system: A498 renal; conditions: 10 µM unless noted
[6] = system: CCRF-CEM leukemia; conditions: 10 µM unless noted
[7] = system: MOLT-4 leukemia; conditions: 10 µM unless noted
[8] = system: CAKI-1 renal; conditions: 10 µM
[9] = system: TK-10 renal; conditions: 10 µM unless noted

Measured: growth

CCCC(=O)Oc1ccc(/C(=C(\C)c2ccc(Cl)cc2)c2ccc(OCCN(CC)CC)cc2)cc1
inactive: [2] 12% | [3] 35.3% | [5] 11.5%
active: [1] -74.4% | [4] -23.2% | [6] -18.6% | [7] -13.1%

CC(CCC(=O)O)[C@H]1CCC2C3C(=O)C[C@@H]4CC(=O)CC[C@]4(C)C3CC(=O)[C@@]21C (stereo not given in full)
inactive: [1] 128% | [2] 93.6% | [3] 93.2% | [8] 84.7% | [5] 88% | [6] 103%

Fc1ccc(/C=N/n2c(-c3cc(Cl)cc(Cl)c3Cl)nn(CNc3ccc(Cl)nn3)c2=S)cc1
active: [6] -70.4%
inactive: [1] 98.1% | [2] 104% | [3] 102% | [9] 103% | [4] 104% | [5] 105% | [7] 75.1%

COc1ccc(Cn2cc(COc3ccc4c5ccnc(C)c5n(CCCc5ccccc5)c4c3)nn2)cc1
inactive: [1] 64.4% | [2] 101% | [3] 69.1% | [9] 103% | [5] 88.8% | [6] 19.7% | [7] 38.4%

CN1CCN(CC(=O)N(C)c2ccc(N=C(c3ccccc3)c3c(O)[nH]c4ccc(C#N)cc34)cc2)CC1
active: [7] 8.12%
inactive: [1] 16.4% | [2] 63.4% | [3] 26.4% | [4] 48.4% | [8] 20.2% | [5] 27% | [6] 15.8%

CS(=O)(=O)OCC(COS(C)(=O)=O)C(c1ccccc1)c1ccccc1
inactive: [1] 123% | [2] 99.1% | [3] 89.2% | [9] 110% | [4] 107% | [5] 93.3% | [6] 99.6% | [7] 75.7%

CCOc1ccc(-n2c(-c3cc(OC)c(OC)c(OC)c3)nnc2-c2ccc(OC)cc2N)cc1
inactive: [1] 65.6% | [2] 82.4% | [3] 91.5% | [9] 70% | [5] 67.3% | [6] 42.3% | [7] 36.8%

COc1ccc2c(c1)C(=O)/C(=C/c1cccc(OCC(=O)c3ccccc3)c1)O2
active: [8] -98.1% | [6] -39.3% | [7] -52.4%
inactive: [1] 75.1% | [2] 82.1% | [3] 32.9% | [4] 45.1% | [5] 117%

CCC1S/C(=N\N=C(/C)c2cc3ccccc3o2)N(c2ccccc2)C1=O (stereo not given)
inactive: [1] 99.6% | [2] 135% | [3] 120% | [9] 108% | [4] 100% | [5] 136%
active: [6] -72.8% | [7] -80.8%

COc1ccc2c(c1)OC(N)=C(C#N)C2c1ccc(F)c(F)c1 (stereo not given)
inactive: [1] 32.9% | [2] 49.2% | [3] 54.7% | [9] 70.5% | [6] 14.9% | [7] 28.2%
active: [5] 9.88%

Fc1cccc(F)c1C#Cc1ccc2cccnc2c1
inactive: [1] 84.4% | [2] 68.6% | [3] 88.3% | [9] 88.4% | [4] 88.5% | [5] 99.7% | [6] 83.7% | [7] 71.6%

O=C(O)c1cc2ccccc2cc1Nc1ccccc1
inactive: [1] 99.2% | [2] 97.6% | [3] 101% | [9] 127% | [4] 98.8% | [5] 102% | [6] 94.1% | [7] 91.1%

CN(C)CCS(=O)(=O)Nc1cc(-c2ccc3ncnc(Nc4ccc(F)c(Cl)c4)c3c2)cnc1Cl
active: [1] -53.4% | [2] -9.17% | [8] -30.6% | [5] -78% | [6] 0.907% | [7] -36.7%
inactive: [3] 22.6% | [4] 20.2%

COc1cc2ncnc(Oc3ccc(NC(=O)Nc4ccc(CN5CCOCC5)c(C(F)(F)F)c4)c4ccccc34)c2cc1OC
inactive: [1] 52.1% | [2] 16% | [9] 12.7% | [6] 20.1%
active: [3] 8.87% | [4] -3.27% | [5] -11.3% | [7] -20.7%

CC(C)C(=O)Nc1nc2c(s1)CCCc1ccn(S(=O)(=O)c3ccccc3)c1-2
inactive: [1] 83.7% | [2] 88.2% | [3] 105% | [9] 83.6% | [5] 110% | [6] 87.2% | [7] 78%

CCN1CCN(Cc2ccc(NC(=O)Nc3cccc(-n4ccc5c(NC(=O)c6ccccc6)nccc54)c3)cc2C(F)(F)F)CC1
inactive: [1] 90.6% | [2] 89.8% | [3] 95.7% | [4] 96% | [8] 81% | [5] 90% | [6] 78.7% | [7] 112%

COc1ccc(/C(Cl)=N/N=C(\Cl)c2cc(OC)c(OC)c(OC)c2)cc1OC(C)=O
inactive: [1] 92.3% | [2] 111% | [3] 96.1% | [9] 81.1% | [5] 90.2% | [6] 94.4% | [7] 82.4%

CN1C(=O)C2(NN=C(c3cccc4ccccc34)S2)c2ccccc21 (stereo not given)
active: [6] 9.4% | [7] 2.9%
inactive: [1] 37.1% | [2] 24% | [3] 31.5% | [4] 30.5% | [8] 25.7% | [5] 47%

COc1ccccc1S(=O)(=O)Nc1ccc2c3c(cc(-c4cnn(C5CC5)c4)nc13)C(=O)N2C
inactive: [1] 78.6% | [2] 56.1% | [3] 76.7% | [9] 48.2% | [4] 68% | [5] 59.3% | [6] 76.9% | [7] 56.3%

Oc1ccc(Cl)cc1Sc1cc(Cl)ccc1O
inactive: [1] 94.1% | [2] 103% | [3] 86.3% | [9] 104% | [4] 90.1% | [6] 96.7%
